SARS 3CLpro inh = SARS-CoV 3CLpro protease inhibition; 290,000 compounds, 0.14% hits; AID 1706; inhibition, % at 6 µM; recombinant SARS-CoV 3CLpro, quenched FRET peptide cleavage; in the data active = inhibition above about 12%
RecA intein inh = Mtb RecA intein splicing inhibition | P9WHJ3 | cell-free RecA intein splicing, fluorescence | inhibition, % (test concentration not listed) | 290,000 compounds, 0.75% hits; in the data active = inhibition above about 30%;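 note: 0% = vehicle wells and 100% = reference inhibitor control wells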
GDH-TPI inh = inhibits GDH-TPI coupling enzymes, artifact for Mtb FBA screen; GDH-TPI coupled enzyme counterscreen, NADH absorbance; inhibition, % at 4.8 µM; 360,000 compounds, 1.2% hits; AID 588335;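 note: 0% = DMSO wells and 100% = wells lacking the enzyme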
DUSP3 inh = inhibitors of human VHR1 phosphatase (DUSP3); recombinant VHR phosphatase, pNPP absorbance; P51452; inhibition, % at 13.3 µM; 290,000 compounds, 0.52% hits; in the data active = inhibition above about 50%
Target sequence (P51452 whole entry, looked up): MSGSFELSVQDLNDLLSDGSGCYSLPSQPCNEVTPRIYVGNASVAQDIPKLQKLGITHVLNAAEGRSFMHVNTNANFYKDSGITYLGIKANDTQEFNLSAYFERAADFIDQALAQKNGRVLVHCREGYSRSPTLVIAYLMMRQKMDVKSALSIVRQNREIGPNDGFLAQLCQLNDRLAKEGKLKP
FBA Mtb inh = Mtb fructose-bisphosphate aldolase inhibition. P9WQA3. purified M. tuberculosis FBA, fluorescence read-out. inhibition, % at 1 µM. 360,000 compounds, 2.3% hits; in the data active = inhibition above about 27%;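 note: 0% = vehicle and 100% = reference inhibitor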
CCHF vOTU inh = CCHFV vOTU protease inhibition. inhibition, % at 11.5 µM. AID 651958. 370,000 compounds, 0.55% hits. Pep-AMC fluorescence; note: 0% = vehicle wells with enzyme and 100% = no enzyme wells
GFP chromophore = counter-screen: blocks GFP chromophore formation | shares compounds with RecA intein inh | cell-free GFP chromophore formation, fluorescence | EC50, µM | 2,100 compounds, 83% hits; call rule not given here
* hit, by the source's call; nt = no result shown; + = active, no number. An excerpt weighted towards active compounds, which were near 4.7% of everything screened. Cut-off read from the data, not from the text of the source, unless noted: active = inhibition above about 30%; inactive = the rest.

SMILES	SARS 3CLpro inh	RecA intein inh	GDH-TPI inh	DUSP3 inh	FBA Mtb inh	CCHF vOTU inh	GFP chromophore
CCCCCCCCCCOC(=O)Cn1c(COc2ccccc2OC)[n+](C)c2ccccc21	4	49*	5	8	-1	25	12*
Cc1[nH]nc2c1C1(CCOCC1)C(C#N)=C(N)O2	2	78*	4	8	-1	nt	13*
O=S(=O)(CCSc1nc2ccccc2s1)c1nc2ccccc2s1	2	78*	5	15	-4	1	3.6*
COCCn1c(N)c(N(Cc2ccccc2)C(=O)C(C)Oc2ccc(Br)cc2)c(=O)[nH]c1=O (stereo unspecified)	nt	nt	5	nt	8	-6	nt
c1ccc(Nc2nc(NCc3ccco3)c3ccccc3n2)cc1	-4	38*	-2	29	4	-7	26*
O=c1oc2cc(Oc3c([N+](=O)[O-])cc(C(F)(F)F)cc3[N+](=O)[O-])ccc2c2c1CCCC2	3	41*	22	30	+	-19	0.96*
Cc1cccc(NC(=O)C2CCCCN2S(=O)(=O)c2ccccc2)c1C (stereo unspecified)	nt	nt	9	nt	3	1	nt
CCOc1cccc(-c2cc(=O)[nH][nH]2)c1	2	97*	-7	8	0	-11	2.5*
COc1ccc(/C=C2/C(=O)N(Cc3ccccc3)N=C2C)cc1	8	59*	2	-7	5	1	7.3*
Cc1cccc(CS(=O)(=O)c2nnc([C@H](Cc3ccccc3)NC(=O)OC(C)(C)C)o2)c1	-5	36*	-5	-7	-2	nt	11*
COC(=O)C(C)Oc1ccc(-c2nccc(-c3ccc(F)cc3)n2)cc1 (stereo unspecified)	2	10	-7	32	2	0	nt
O=C(N/N=C/c1cccc([N+](=O)[O-])c1)c1c[nH]c2ccccc12	-6	-4	18	4	3	6	nt
Cc1cccc(N2CC(C(=O)Nc3ccc4c(c3)OCCO4)CC2=O)c1C (stereo unspecified)	1	1	0	-7	3	4	nt
O=C(CCl)N1CCN2C(=O)c3ccccc3C12c1ccc(Cl)cc1 (stereo unspecified)	6	83*	-5	10	1	-3	4.2*
COc1ccc(NC(=O)/C(Cl)=C(/Cl)S(=O)(=O)Cc2ccc(C)cc2)cn1	0	89*	1	26	-1	nt	6.7*
CN1/C(=C\C=O)C(C)(C)c2ccccc21	-3	0	29	39	1	15	nt
O=C1OCCN1C(=O)[C@H]1[C@H](c2ccccc2)C(c2ccccc2)=NN1c1ccccc1	nt	nt	4	nt	10	0	nt
Cc1cccc(Nc2nc(NCc3ccco3)c3ccccc3n2)c1	2	33*	6	-6	6	14	15*
O=C(CCNC(=O)C1CCN(S(=O)(=O)c2ccccc2)CC1)Nc1ccccc1	0	0	1	39	0	13	nt
CCCCn1c(N)c(N(CC)C(=O)C(c2ccccc2)c2ccccc2)c(=O)[nH]c1=O	2	0	0	17	1	2	nt
CC(=O)c1ccc(NC(=O)C(C)Sc2n[nH]c(-c3cccnc3)n2)cc1 (stereo unspecified)	6	-3	-4	17	1	5	nt
C[C@H]1CN([C@@H](C)CO)C(=O)CCCn2cc(nn2)CO[C@@H]1CN(C)C(=O)c1ccccc1	nt	nt	nt	nt	nt	-7	nt
CC(=O)c1ccc(-c2cccc(-c3nc4ccccn4c3NC3CCCCC3)c2)cc1	nt	32*	12	nt	6	5	0.38*
COc1cccc(-c2cc(C(=O)N3CCCCC3C)no2)c1 (stereo unspecified)	1	-8	-9	11	-1	-8	nt
OCCCNc1nc(-c2ccccc2)c2cc(Br)ccc2n1	2	-47	0	nt	13	-38	nt
SMILES	SARS 3CLpro inh	RecA intein inh	GDH-TPI inh	DUSP3 inh	FBA Mtb inh	CCHF vOTU inh	GFP chromophore
COc1ccc(NC(C)=O)cc1CP(=O)(c1ccccc1)c1ccccc1	1	-1	-6	21	0	-2	nt
CC(C)c1ccc(S(=O)(=O)/N=C2\C=C(NS(=O)(=O)c3ccccc3)C(=O)c3ccccc32)cc1	8	45*	5	7	-6	68*	6.7*
Oc1ccc(Nc2nc(-c3ccc4ccccc4c3)cs2)cc1	2	34*	4	28	-1	-4	20*
Cc1ccc(S(=O)(=O)NC(=O)Nc2ccc(N(C)C)cc2)cc1	3	49*	0	52*	1	50*	19*
COc1ccc(Cl)cc1NC(=O)CN(C)C(=O)/C=C/c1ccco1	nt	nt	-1	nt	-1	8	nt
CCCCNC(=O)C1C(c2ccc(C(F)(F)F)cc2)=Nc2ccccc2N1C(=O)c1cccc2ccccc12 (stereo unspecified)	nt	nt	nt	nt	nt	8	nt

Bioassay records (PubChem BioAssay)
